Screening results as filed in PubChem BioAssay.
BAZ2B block – inhibitors of human BAZ2B bromodomain; Q9UIF8; AlphaScreen BAZ2B-H3K14Ac peptide displacement; Potency, µM (titrated, usually from 114 µM), actives largely listed as inhibitors; 360,000 tested, 4.4% active; AID 504333; further: nearly all actives have a fitted effect of over 60% in size
Target sequence (Q9UIF8 whole entry, looked up): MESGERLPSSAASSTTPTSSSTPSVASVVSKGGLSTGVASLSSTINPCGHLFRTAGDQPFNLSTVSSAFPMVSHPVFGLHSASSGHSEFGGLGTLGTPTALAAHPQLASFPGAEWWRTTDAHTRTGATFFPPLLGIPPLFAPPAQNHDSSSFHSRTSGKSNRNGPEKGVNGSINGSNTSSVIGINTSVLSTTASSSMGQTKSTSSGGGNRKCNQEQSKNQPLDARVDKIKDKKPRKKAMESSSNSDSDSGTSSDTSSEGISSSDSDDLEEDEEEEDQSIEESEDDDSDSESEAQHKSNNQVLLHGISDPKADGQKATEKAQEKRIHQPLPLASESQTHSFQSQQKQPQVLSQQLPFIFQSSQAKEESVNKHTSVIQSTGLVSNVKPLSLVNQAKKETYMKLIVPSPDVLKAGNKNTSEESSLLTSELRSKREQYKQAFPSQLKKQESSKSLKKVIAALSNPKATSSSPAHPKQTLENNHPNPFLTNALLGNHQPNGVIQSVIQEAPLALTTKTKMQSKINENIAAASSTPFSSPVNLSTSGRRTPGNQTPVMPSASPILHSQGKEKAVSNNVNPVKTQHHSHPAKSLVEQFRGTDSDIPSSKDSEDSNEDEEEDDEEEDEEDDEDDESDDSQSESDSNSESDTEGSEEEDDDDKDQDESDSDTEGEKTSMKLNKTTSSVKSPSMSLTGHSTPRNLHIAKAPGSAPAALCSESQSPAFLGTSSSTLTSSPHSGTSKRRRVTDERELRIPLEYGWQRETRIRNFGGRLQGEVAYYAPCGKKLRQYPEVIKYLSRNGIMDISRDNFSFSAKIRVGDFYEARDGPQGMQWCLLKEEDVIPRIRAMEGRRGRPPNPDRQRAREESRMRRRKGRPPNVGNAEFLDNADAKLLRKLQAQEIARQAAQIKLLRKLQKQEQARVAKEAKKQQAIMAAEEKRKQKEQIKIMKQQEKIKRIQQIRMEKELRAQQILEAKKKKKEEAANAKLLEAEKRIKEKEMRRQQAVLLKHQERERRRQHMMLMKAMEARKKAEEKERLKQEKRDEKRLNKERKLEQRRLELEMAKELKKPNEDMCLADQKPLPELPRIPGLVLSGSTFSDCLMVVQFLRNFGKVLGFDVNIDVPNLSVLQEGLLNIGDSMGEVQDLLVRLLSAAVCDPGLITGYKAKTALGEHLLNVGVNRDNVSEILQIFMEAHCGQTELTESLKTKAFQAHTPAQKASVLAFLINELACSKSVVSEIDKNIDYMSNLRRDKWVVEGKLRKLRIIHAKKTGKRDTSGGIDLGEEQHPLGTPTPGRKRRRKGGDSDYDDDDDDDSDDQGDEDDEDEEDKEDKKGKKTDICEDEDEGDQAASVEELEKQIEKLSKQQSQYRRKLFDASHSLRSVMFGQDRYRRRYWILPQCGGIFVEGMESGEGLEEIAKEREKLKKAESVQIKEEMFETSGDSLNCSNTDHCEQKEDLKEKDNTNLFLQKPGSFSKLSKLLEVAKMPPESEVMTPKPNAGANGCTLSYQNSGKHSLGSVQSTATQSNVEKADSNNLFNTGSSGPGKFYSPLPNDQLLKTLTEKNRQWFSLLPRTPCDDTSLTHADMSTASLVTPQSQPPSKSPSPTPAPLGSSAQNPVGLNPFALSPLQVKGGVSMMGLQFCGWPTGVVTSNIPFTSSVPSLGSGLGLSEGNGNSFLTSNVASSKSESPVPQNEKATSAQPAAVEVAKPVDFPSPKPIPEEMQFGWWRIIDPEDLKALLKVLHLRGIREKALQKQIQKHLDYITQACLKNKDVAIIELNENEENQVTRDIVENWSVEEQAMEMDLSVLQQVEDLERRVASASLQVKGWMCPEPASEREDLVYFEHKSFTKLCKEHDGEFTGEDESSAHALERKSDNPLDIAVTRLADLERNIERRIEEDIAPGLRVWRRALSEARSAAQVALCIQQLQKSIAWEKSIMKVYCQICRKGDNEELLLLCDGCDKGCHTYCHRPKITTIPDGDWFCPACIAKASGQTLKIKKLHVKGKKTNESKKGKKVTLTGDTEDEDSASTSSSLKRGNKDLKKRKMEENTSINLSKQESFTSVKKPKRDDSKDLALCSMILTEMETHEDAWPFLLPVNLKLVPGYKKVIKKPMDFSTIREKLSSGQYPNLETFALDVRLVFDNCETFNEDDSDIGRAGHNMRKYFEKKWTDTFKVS
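In this displacement format the biotinylated H3(5-23) peptide acetylated at Lys14 serves as ligand at 50 nM, with BAZ2B at 50 nM in PBS pH 7.4 containing 0.01% Tween-20. Donor and acceptor beads are 10 ug/mL final.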
PLK1 PBD inh – inhibitors of human PLK1 polo-box domain binding; P53350; Plk1 PBD binding of FITC phosphopeptide, fluorescence polarization; Potency, µM, hits mostly inhibitors; 360,000 tested, 2.8% active; further: series mostly up to about 57 µM; nearly all actives have a fitted effect of over 65% in size
PI5P4Ka inh – PI5P4K alpha (human) kinase inhibition | P48426 | PI5P4Kalpha enzyme, ADP-Glo luminescence, 60 min; stronger effect = lower value | max response, % | 330,000 tested, 1.2% active; active means max response of -50% or lower; inconclusive means between -30% and -50%; inactive means -30% or higher; further: value at the top dose of about 77 µM
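qHTS, 1536-well: enzyme/substrate mix, compound by pin tool, 5 microM ATP final; RT 60 min; ADP-Glo reagents 1 (45 min) then 2 (30 min); luminescence.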
JMJD2A Tudor – JMJD2A Tudor domain (human) inhibition | O75164 | AlphaScreen JMJD2A-Tudor / H3K4me3 peptide binding | Potency, µM (series often up to 114 µM), actives largely listed as inhibitors | 390,000 tested, 4.4% active; further: nearly all actives have a fitted effect of over 50% in size
G9a inh – blocks human histone lysine methyltransferase G9a. Q96KQ7. G9a H3K9 monomethylation, AlphaScreen, 2 h. Potency, µM (series often up to 102 µM), actives largely listed as inhibitors. 350,000 tested, 8.8% active. AID 504332; further: nearly all actives have a fitted effect of over 75% in size
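Compounds were preincubated with 20 nM G9a for 15 min, after which biotinylated H3K9 peptide (500 nM) and SAM (20 uM) started a 2 h room-temperature reaction. Monomethylated product was quantified by antibody-based AlphaScreen chemiluminescence.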
HP1b chromo inh – blocks HP1-beta chromodomain binding to methylated histone tails. P83916. AlphaScreen HP1-beta / biotin-H3K9me3 peptide binding. Potency, µM (doses to about 114 µM), most hits filed as inhibitors. 390,000 tested, 0.56% active. AID 540317; further: nearly all actives have a fitted effect of over 70% in size
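Compound inhibition of the preformed complex between 50 nM HP1-beta and 50 nM biotinylated H3K9me3 peptide was read by AlphaScreen. Buffer was PBS pH 7.4 with 0.01% Tween-20. Incubations ran 30 min at room temperature, with 10 ug/mL donor/acceptor beads.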
Each line names hits and unclear results; the compound was inactive in the other large screens. Only some compounds are listed: those with a hit (about 12% of all), similar ones and a draw of the others. Unless noted, the call rests on the fitted dose curve; in most records, active means well fitted curve in the direction sought with a large enough effect; inconclusive means small, poorly fitted or top-dose-only effect, or another doubt; inactive means no such curve, though single readings can be large; an effect the other way counts as inactive or inconclusive.

N#CC1=C(SCC(=O)NCc2ccccc2)NC(=O)CC1c1ccco1 (stereo not drawn)	PLK1 PBD inh 9.47µM, G9a inh inconclusive, HP1b chromo inh inconclusive
CCc1ccc2oc(C(=O)Nc3ccccc3C(=O)OC)cc(=O)c2c1	none (no result: PLK1 PBD inh, PI5P4Ka inh)
O=C1c2ccccc2C2=Nc3ccccc3SC(c3cccc(F)c3)C12 (stereo not drawn)	BAZ2B block 28µM, JMJD2A Tudor 22µM, G9a inh inconclusive, HP1b chromo inh 28µM
Cc1c(C(=O)N2CCCC2)oc2c1-c1[nH]ncc1CC2	G9a inh 50µM
Cc1cc(OC(C)C(=O)NCc2cccnc2)c2c(C)cc(=O)oc2c1 (stereo not drawn)	PLK1 PBD inh 27µM, JMJD2A Tudor inconclusive
CN(Cc1ccccc1)C1CCN(Cc2ccccc2[N+](=O)[O-])CC1	BAZ2B block 20µM, JMJD2A Tudor 11.2µM, G9a inh 17.8µM, HP1b chromo inh inconclusive
Cc1ccc(CNC(=O)c2cc(Sc3ccc(F)cc3F)nc3ccccc23)cc1	none (no result: PLK1 PBD inh, PI5P4Ka inh)
Brc1cccc(CNCCCN2CCOCC2)c1	PLK1 PBD inh 26.7µM, JMJD2A Tudor inconclusive (no result: G9a inh)
O=C1CCCC2=C1C(c1ccc(O)c(O)c1)Nc1ccc3ccccc3c12 (stereo not drawn)	PI5P4Ka inh inconclusive, JMJD2A Tudor 28µM, HP1b chromo inh inconclusive (no result: BAZ2B block, G9a inh)
COc1cccc(Nc2nc3ccccc3nc2NS(=O)(=O)c2cccs2)c1	PLK1 PBD inh inconclusive, JMJD2A Tudor 89µM
CCOC(=O)CSc1nnc(CNc2cccc(Cl)c2)n1-c1ccccc1	none
CCN(CC)c1ccc(N2C(=O)/C(=C/c3cccs3)SC2=S)cc1	G9a inh inconclusive
COC(=O)C1CCN(C2=C(NS(=O)(=O)c3ccc(Cl)cc3)C(=O)c3ccccc3C2=O)CC1	BAZ2B block 11µM, PLK1 PBD inh 21µM, JMJD2A Tudor inconclusive, HP1b chromo inh inconclusive
COc1ccc(CN2CCN(Cc3ccc4ccccc4c3)CC2)cc1OC	BAZ2B block 15.8µM, JMJD2A Tudor 2.82µM, HP1b chromo inh 25.1µM
CCC1(c2ccccc2)CN(C)C1=O (stereo not drawn)	none (no result: BAZ2B block, JMJD2A Tudor, G9a inh, HP1b chromo inh)
CCOc1cc2c3c(c1)C1(Nc4ccccc4S1)C(=O)N3C(C)(C)CC2C (stereo not drawn)	BAZ2B block 28µM, JMJD2A Tudor 35µM, G9a inh inconclusive, HP1b chromo inh inconclusive (no result: PI5P4Ka inh)
O=C(NN=Cc1c(O)ccc2ccccc12)c1ccncc1	JMJD2A Tudor 79.4µM (no result: BAZ2B block, G9a inh)
O=C(O)/C(=C\c1cccc(O)c1)c1ccc(S(=O)(=O)N2CCCC2)s1	BAZ2B block inconclusive, PI5P4Ka inh inconclusive, G9a inh inconclusive
CCOc1ccc(NC(=O)C2CCCN(S(C)(=O)=O)C2)cc1 (stereo not drawn)	none
O=c1c2ccccc2c(/C=N/n2cnnc2)c(O)n1-c1ccccc1F	BAZ2B block inconclusive, JMJD2A Tudor inconclusive, G9a inh 71µM (no result: PI5P4Ka inh)
COc1ccccc1-n1nnnc1SCC(=O)N1CCCC1=O	none (no result: G9a inh)
CC(=O)N1CCc2cc(Br)cc(S(=O)(=O)N3CCC(C(=O)Nc4cccc(C)c4C)CC3)c21	none (no result: PLK1 PBD inh, PI5P4Ka inh)
O=C1[C@H]2C(c3ccccc3)=NN(c3ccccc3)[C@H]2C(=O)N1c1ccccc1	none
Cc1nc2sccn2c(=O)c1S(=O)(=O)N1CCN(c2cccc(Cl)c2)CC1	none (no result: G9a inh)
Cc1cc([N+](=O)[O-])cc(/C=N/n2c(C)nc3ccccc3c2=O)c1O	BAZ2B block 79.4µM, JMJD2A Tudor inconclusive
COc1ccc(N2CCN(C(=O)c3cn(C4CCCC4)c(=O)c4c3c3ccccc3n4C)CC2)cc1	BAZ2B block inconclusive, JMJD2A Tudor 14µM, G9a inh 32µM, HP1b chromo inh inconclusive
Cn1cnnc1SCC(=O)NCCc1ccccc1	none (no result: PI5P4Ka inh)
Cc1ccc(Sc2ccc(CO)cc2[N+](=O)[O-])cc1	BAZ2B block inconclusive, JMJD2A Tudor inconclusive
COc1ccc(C(O)C(CN2CCOCC2)c2ccccc2)cc1 (stereo not drawn)	none (no result: PI5P4Ka inh)
Cc1cccc2nc(CSc3ccccc3N)cn12	PLK1 PBD inh inconclusive (no result: BAZ2B block, G9a inh)
COc1ccc(CCNC(=O)CSc2nnc(Cc3csc(N)n3)n2C)cc1OC	BAZ2B block 22µM, JMJD2A Tudor 50µM
COc1cc(NC(=O)CN(C)Cc2cccc(F)c2)c(C)cc1[N+](=O)[O-]	PLK1 PBD inh 27µM
O=C(O)CN1C(=O)/C(=C\c2cc(Br)ccc2OCc2ccc([N+](=O)[O-])cc2)SC1=S	BAZ2B block 45µM, PLK1 PBD inh 21µM, PI5P4Ka inh -71, JMJD2A Tudor 56µM, G9a inh 20µM
O=C(Nc1ccc(SC(F)F)cc1)c1cc(-c2ccc3c(c2)OCCO3)on1	none (no result: PLK1 PBD inh, PI5P4Ka inh)
N#C/C(=C/C1=C(N2CCOCC2)C(=C/c2ccc(Cl)cc2Cl)/CC1)C(=O)Nc1ccccc1F	JMJD2A Tudor inconclusive, HP1b chromo inh inconclusive (no result: BAZ2B block, G9a inh)
CC(=O)Nc1ccc(NC(=O)C(C)OC(=O)C(C)SCC(=O)Nc2ccc(C)cc2)cc1 (stereo not drawn)	none
NS(=O)(=O)c1ccc(NC(=S)NCc2ccc(F)cc2)cc1	PLK1 PBD inh 21µM, G9a inh inconclusive
CC(C)NC(=O)N1CC[C@@]2(CCCN(S(C)(=O)=O)C2)C1	none (no result: BAZ2B block, PLK1 PBD inh, PI5P4Ka inh, JMJD2A Tudor, HP1b chromo inh)
Cc1ccc(-c2nc(N3CCOCC3)sc2C(=O)N2CCOCC2)cc1	none
COc1ccc(-n2nc(C(=O)Nc3ccc(C)cn3)c3c4ccccc4n(C)c3c2=O)cc1	none (no result: BAZ2B block, PLK1 PBD inh, PI5P4Ka inh)
CCOC(=O)c1c(C)[nH]c(C(=O)/C(C#N)=C/c2ccc(OC)c(OC)c2)c1C	BAZ2B block inconclusive, PLK1 PBD inh 17µM
CC(C)S(=O)(=O)c1csc(C(=O)NN)c1Cl	G9a inh 45µM
CC1(O)CC(c2ccc(Cl)cc2)=NN1C(=O)c1ccc([N+](=O)[O-])cc1 (stereo not drawn)	BAZ2B block 14µM, G9a inh inconclusive, HP1b chromo inh inconclusive
CCC(C)[C@H](NC(=O)N1CC(=O)Nc2ccccc21)C(=O)N1CCC(C(=O)O)CC1 (stereo partly drawn)	none (no result: G9a inh)
COc1ccc(C(NC(=O)N2CC(C)OC(C)C2)C(Cl)(Cl)Cl)cc1F (stereo not drawn)	JMJD2A Tudor inconclusive
CC(C)c1ccccc1NC(=O)c1cnccn1	none (no result: PI5P4Ka inh)
CCOc1ccc2nc(SCC(=O)N(CC(C)C)c3c(N)n(Cc4ccccc4)c(=O)[nH]c3=O)[nH]c2c1	G9a inh 50µM
CCOC(=O)C1CCCN(S(=O)(=O)c2ccc3c4c2CC(=O)N4CC(C)S3)C1 (stereo not drawn)	G9a inh 45µM
COc1cccc(Cn2nnc(C(=O)Nc3cc(C)ccc3OC)c2N)c1	PLK1 PBD inh 27µM, JMJD2A Tudor inconclusive
O=[N+]([O-])c1cccc(C([O-])=C(C(=S)Nc2cccc3ccccc23)[n+]2ccccc2)c1	PLK1 PBD inh inconclusive, JMJD2A Tudor inconclusive, HP1b chromo inh inconclusive (no result: BAZ2B block, G9a inh)
Cc1cnc(C(=O)N2CCc3c([nH]c4ccccc34)C2c2ccc(F)cc2)cn1 (stereo not drawn)	BAZ2B block 28.2µM, JMJD2A Tudor inconclusive (no result: G9a inh)
CSc1nc(N)c2ncn([C@@H]3O[C@H](COP(=O)(O)OP(=O)(O)O)C(O)[C@H]3O)c2n1 (stereo partly drawn)	G9a inh 9.5µM (no result: BAZ2B block, PLK1 PBD inh, PI5P4Ka inh, JMJD2A Tudor, HP1b chromo inh)
